A short description of assay [1]: antimalarial activity against Dd2 strain (AID 2302;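 active means growth inhibition above 50% at the single 2 µM test dose, taken to imply half-maximal potency below 2 µM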;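 further: 0% = DMSO untreated growth and 100% = chloroquine plus artemisinin killed control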). The conditions noted are these: P. falciparum Dd2 in RBCs, LDH growth readout, 72 h; at 2 µM; active compounds read high.
Assay [2] in a line: human hepatoma cell viability loss – ATP luminescence, cytotoxicity control for P. falciparum antimalarial project, primary screen (AID 2303;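 active means inhibition above 50%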;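 further: 0% = DMSO wells and 100% = digitonin-killed cells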). To be noted: HepG2 viability, 24-48 h, at 10 µM, active compounds read high.
Assay [3] deals with L-lactate dehydrogenase (Plasmodium falciparum (isolate CDC / Honduras)) (UniProt Q27743). The experiment in a line: PfLDH activity inhibition – cell lysate, 3D7 strain, counter-screen for P. falciparum growth inhibition project (AID 2304).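 Further: 0% = vehicle and 100% = reference inhibitor.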 The conditions noted are these: P. falciparum 3D7 crude extract, LDH APAD/NBT absorbance; at 2 µM; active compounds read high. For orientation: A counterscreen serves to expose hits that act by an unwanted route or on another target.
Chain of L-lactate dehydrogenase (Plasmodium falciparum (isolate CDC / Honduras)) (Q27743 whole entry, looked up): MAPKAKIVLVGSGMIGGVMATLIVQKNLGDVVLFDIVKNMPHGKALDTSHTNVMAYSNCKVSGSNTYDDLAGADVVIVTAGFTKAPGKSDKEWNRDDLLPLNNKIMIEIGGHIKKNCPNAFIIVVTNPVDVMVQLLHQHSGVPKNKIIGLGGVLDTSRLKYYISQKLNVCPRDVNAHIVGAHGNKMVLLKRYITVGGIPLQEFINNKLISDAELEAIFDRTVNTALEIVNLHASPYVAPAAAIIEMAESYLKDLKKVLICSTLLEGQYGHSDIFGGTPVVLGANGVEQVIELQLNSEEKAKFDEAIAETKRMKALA

Assay [4] is described as follows: inhibition of 3D7 malaria parasite growth – strain 3D7 (AID 2306).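 Further: 0% = DMSO wells and 100% = chloroquine plus artemisinin control wells.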 To be noted: P. falciparum 3D7 erythrocytic growth, LDH absorbance, 72 h; at 2 µM; active compounds read high.
In assay [5] the target is Calcium-dependent protein kinase 1 (Plasmodium falciparum (isolate 3D7)) (UniProt P62344). Nature of the assay: PfCDPK1 kinase inhibitors, biochemical, TCAMS library (AID 1159585; cut-off not given, nearly all actives have IC50 up to about 0.98 µM;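 further: inhibitors leave more ATP so luminescence rises with inhibition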). The conditions noted are these: recombinant PfCDPK1, Kinase-Glo ATP depletion luminescence. On the technique in general: Kinase-Glo measures the ATP left after a reaction by luminescence.
Chain of Calcium-dependent protein kinase 1 (Plasmodium falciparum (isolate 3D7)) (P62344 whole entry, looked up): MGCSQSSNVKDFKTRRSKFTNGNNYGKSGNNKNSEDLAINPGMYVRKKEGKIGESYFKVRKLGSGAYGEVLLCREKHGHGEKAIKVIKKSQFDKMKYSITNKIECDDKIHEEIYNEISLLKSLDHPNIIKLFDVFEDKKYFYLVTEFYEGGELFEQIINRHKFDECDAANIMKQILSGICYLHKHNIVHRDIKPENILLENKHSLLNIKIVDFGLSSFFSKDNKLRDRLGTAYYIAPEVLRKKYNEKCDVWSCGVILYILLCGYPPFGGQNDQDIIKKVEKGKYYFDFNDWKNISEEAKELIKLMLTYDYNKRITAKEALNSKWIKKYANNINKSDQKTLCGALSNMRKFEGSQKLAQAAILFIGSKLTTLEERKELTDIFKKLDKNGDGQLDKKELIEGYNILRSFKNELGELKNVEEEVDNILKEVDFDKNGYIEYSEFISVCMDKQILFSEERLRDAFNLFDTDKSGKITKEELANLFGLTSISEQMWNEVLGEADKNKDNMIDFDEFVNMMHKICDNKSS
Assay [6] concerns the target Plasmodium falciparum protein kinase 6 (PK6, PF3D7_1337100) (UniProt Q8IDW1). The experiment in a line: PfPK6 kinase inhibitors, biochemical, TCAMS library (AID 1159586). The conditions noted are these: recombinant PfPK6, Kinase-Glo ATP depletion luminescence.
For assay [7], the target named is Protein kinase 7 (PK7), Plasmodium falciparum 3D7 (PF3D7_0213400) (UniProt Q7YTF7). Nature of the assay: inhibition of Plasmodium PK7 catalytic activity – biochemical, TCAMS antimalarial set, Kinase-Glo luminescence (AID 1159587). To be noted: recombinant PfPK7, Kinase-Glo ATP depletion luminescence.
Chain of Protein kinase 7 (PK7), Plasmodium falciparum 3D7 (PF3D7_0213400) (Q7YTF7 1-343): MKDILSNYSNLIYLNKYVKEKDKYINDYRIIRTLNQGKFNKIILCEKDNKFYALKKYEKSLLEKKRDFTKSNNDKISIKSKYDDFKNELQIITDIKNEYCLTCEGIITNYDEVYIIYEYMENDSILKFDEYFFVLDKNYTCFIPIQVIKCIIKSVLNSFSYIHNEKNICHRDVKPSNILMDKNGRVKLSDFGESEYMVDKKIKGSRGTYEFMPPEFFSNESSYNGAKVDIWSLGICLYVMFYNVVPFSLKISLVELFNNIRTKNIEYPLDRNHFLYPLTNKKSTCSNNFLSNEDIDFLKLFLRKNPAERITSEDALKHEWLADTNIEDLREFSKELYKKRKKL
Assay [8] addresses Calcium-dependent protein kinase 4 (Plasmodium falciparum (isolate 3D7)) (UniProt Q8IBS5). The experiment in a line: PfCDPK4 kinase inhibitors, biochemical, TCAMS library (AID 1159588; cut-off not given, nearly all actives have IC50 up to about 0.91 µM). The conditions noted are these: recombinant PfCDPK4, Kinase-Glo ATP depletion luminescence.

SMILES strings stand for the structures. Values joined by “and” are separate entries in the source; they are usually repeats but may differ in a detail not shown here. Identical values can stand only once. Values without a mark were called inactive. For some assays here: Entries with a potency or affinity are not part of this list. Active and inactive are the calls of the source. Unless noted, how the calls were made is not given here.

This is an account of results in PubChem BioAssay.

What is called inhibition is the change of the read-out against control, counted positive when it falls.

Chain of Calcium-dependent protein kinase 4 (Plasmodium falciparum (isolate 3D7)) (Q8IBS5 whole entry, looked up): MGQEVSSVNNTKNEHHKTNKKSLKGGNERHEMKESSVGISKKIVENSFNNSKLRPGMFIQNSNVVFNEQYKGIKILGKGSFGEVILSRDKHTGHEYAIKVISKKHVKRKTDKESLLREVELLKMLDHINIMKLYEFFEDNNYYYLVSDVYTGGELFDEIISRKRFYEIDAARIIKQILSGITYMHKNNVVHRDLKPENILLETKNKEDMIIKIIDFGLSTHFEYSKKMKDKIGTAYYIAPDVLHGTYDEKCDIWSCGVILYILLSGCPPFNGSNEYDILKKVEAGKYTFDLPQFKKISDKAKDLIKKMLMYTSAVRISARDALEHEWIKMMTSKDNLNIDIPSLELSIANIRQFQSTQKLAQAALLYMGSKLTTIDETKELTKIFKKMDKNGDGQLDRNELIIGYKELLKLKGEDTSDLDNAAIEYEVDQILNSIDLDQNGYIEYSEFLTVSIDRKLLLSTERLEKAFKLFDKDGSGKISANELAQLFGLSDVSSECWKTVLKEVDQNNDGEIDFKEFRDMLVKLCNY
Chain of Plasmodium falciparum protein kinase 6 (PK6, PF3D7_1337100) (Q8IDW1 1-305): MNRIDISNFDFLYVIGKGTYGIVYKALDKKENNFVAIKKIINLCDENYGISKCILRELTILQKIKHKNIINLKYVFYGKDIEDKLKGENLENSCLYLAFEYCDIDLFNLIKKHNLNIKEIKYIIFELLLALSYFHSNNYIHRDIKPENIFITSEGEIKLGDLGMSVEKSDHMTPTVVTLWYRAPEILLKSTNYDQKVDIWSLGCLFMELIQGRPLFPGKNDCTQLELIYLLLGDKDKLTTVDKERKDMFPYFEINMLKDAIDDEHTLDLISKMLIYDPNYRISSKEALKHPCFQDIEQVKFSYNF

As to `COc1cccc(CN2CCC(CCOC(c3ccccc3)c3ccccc3)CC2)c1O`, the growth inhibition in assay [1] is 99% (active); in assay [4], 97% (active). Moreover, the inhibition was 33% in assay [2] and 3% in assay [3]. The result in assay [5], in assay [6], in assay [7] and in assay [8] was inactive.
Consider `CN(C)CCc1c[nH]c2ccc(C(=O)Nc3ccc(-c4ccncc4)cc3)cc12`, for which the growth inhibition was 46% in assay [1] and 99% (active) in assay [4]. The results for the inhibition in assay [2] and in assay [3] were 23% and -7%, respectively. Moreover, the result in assay [5], in assay [6], in assay [7] and in assay [8] was inactive.
Take `CC[C@H]1CN2CC[C@H]1C[C@H]2[C@H](O)c1cc(N2CCCC(CO)C2)nc2ccc(OC)cc12` (some centres not stated): the growth inhibition was 99% (active) in assay [1] and 100% (active) in assay [4]. Further, the inhibition was 11% in assay [2] and 2% in assay [3]. The outcome in assay [5], in assay [6], in assay [7] and in assay [8] was inactive.
Take `CCC(C)CN1CCC(N(C)c2cc(NC(=O)c3cccc(C)c3)ccn2)CC1` (configuration not stated): the figures for the growth inhibition in assay [1] and in assay [4] were 14% and 93% (active), respectively. The inhibition in assay [2] and in assay [3] was 1% each time. Further, the result in assay [5], in assay [6], in assay [7] and in assay [8] was inactive.
Turning to `COc1cc(CN2CCN(c3ccnc(N(C)C4CCN(C)CC4)n3)CC2)cc(Cl)c1O`, the growth inhibition in assay [1] is 63% (active); in assay [4], 94% (active). The values for the inhibition in assay [2] and in assay [3] were 11% and -5%, respectively. Also, the result in assay [5], in assay [6], in assay [7] and in assay [8] was inactive.
For `NCc1ccc(-c2ccccc2CN(C(=O)Nc2ccccc2)C2CCN(Cc3ccccc3)CC2)cc1`, the growth inhibition was 35% in assay [1] and 100% (active) in assay [4]. The inhibition was 36% in assay [2] and 3% in assay [3]. Further, the result in assay [5], in assay [6], in assay [7] and in assay [8] was inactive.
Turning to `COc1ccc2c(c1)[nH]c1c(C=Cc3ccccc3)nccc12`, the growth inhibition was 6% in assay [1] and 91% (active) in assay [4]. The inhibition was 19% in assay [2] and 7% in assay [3]. Besides, the result in assay [5], in assay [6], in assay [7] and in assay [8] was inactive.
Turning to `C[C@@H](NC(C)(C)C)[C@H](O)c1ccc(Cl)c(C(F)(F)F)c1`, the growth inhibition in assay [1] and in assay [4] was 97% (active) each time. Moreover, the inhibition in assay [2] is -1%; in assay [3] it was -6%. Moreover, the outcome in assay [5], in assay [6], in assay [7] and in assay [8] was inactive.
As to `CN(C)c1cccc(CCNCCc2c[nH]c3ccc(Cl)cc23)c1`, the growth inhibition was 75% (active) in assay [1] and 94% (active) in assay [4]. Moreover, the inhibition in assay [2] was 19%; in assay [3] it was -6%. Further, the result in assay [5], in assay [6], in assay [7] and in assay [8] was inactive.
On to `CC(=O)Nc1ccc2[nH]cc(C3CCN(CC4CCC(NC(=O)/C=C/c5ccc(Cl)c(Cl)c5)CC4)CC3)c2c1` (configuration not stated), for which the growth inhibition in assay [1] is 99% (active) and 59% (active); in assay [4] it was 90% (active) and 100% (active). Further, the inhibition in assay [2] is 18% and 10%; in assay [3], 2% and 6%. Further, the outcome in assay [5], in assay [6], in assay [7] and in assay [8] was inactive.
Consider `CC(=O)Nc1ccc(CN2CCC(N(C)c3cc(NC(=O)c4cccs4)ccn3)CC2)cc1`, for which the growth inhibition in assay [1] is 43%; in assay [4], 101% (active). Further, the inhibition was -1% in assay [2] and 2% in assay [3]. For the same molecule, the result in assay [5], in assay [6], in assay [7] and in assay [8] was inactive.
For the molecule `CCOC(C(=O)OCC1CCCN(C)C1)(c1ccccc1)c1ccccc1` (configuration not stated), the growth inhibition in assay [1] is 3%; in assay [4], 98% (active). In addition, the inhibition is 13% in assay [2] and 0% in assay [3]. Further, the outcome in assay [5], in assay [6], in assay [7] and in assay [8] was inactive.
Regarding `Cc1ccc(/C=C/C(=O)NC2CCC(CN3CCC(c4c[nH]c5ccccc45)CC3)CC2)cc1` (configuration not stated), the growth inhibition in assay [1] was 66% (active) and 69% (active); in assay [4], 101% (active). Besides, the inhibition is 32% and 41% in assay [2]; -2% and 3% in assay [3]. For the same molecule, the result in assay [5], in assay [6], in assay [7] and in assay [8] was inactive.
Regarding `COc1ccc(OC)c(CNCC(O)c2cc(C(F)(F)F)cc(C(F)(F)F)c2)c1` (configuration not stated), the growth inhibition in assay [1] is 100% (active); in assay [4] it was 92% (active). The inhibition in assay [2] is 7%; in assay [3], 6%. Also, the result in assay [5], in assay [6], in assay [7] and in assay [8] was inactive.
Consider `CCCCCCCc1cc(O)c2c3c(c(=O)oc2c1)CN(C)CC3`, for which the growth inhibition is 100% (active) in assay [1] and 97% (active) in assay [4]. In addition, the inhibition was -5% in assay [2] and 3% in assay [3]. The result in assay [5], in assay [6], in assay [7] and in assay [8] was inactive.
For the molecule `Cc1[nH]c2cc(F)ccc2c1C1=CCN(CCCCC2(C)C(=O)Nc3c(F)cccc32)CC1` (configuration not stated), the growth inhibition is 89% (active) in assay [1] and 96% (active) in assay [4]. For the same molecule, the inhibition in assay [2] was 15%; in assay [3] it was -7%. Further, the outcome in assay [5], in assay [6], in assay [7] and in assay [8] was inactive.
`CN(C)CCCn1cc(C(=O)OC2C[C@H]3CC[C@@H](C2)N3C)c2cc(-c3ccccc3)ccc21` (some centres not stated): the growth inhibition in assay [1] is 96% (active); in assay [4] it was 97% (active). Moreover, the inhibition was 97% (active) in assay [2] and 0% in assay [3]. Moreover, the result in assay [5], in assay [6], in assay [7] and in assay [8] was inactive.
With `Cc1ccc(CC(C)NCC(O)c2cccc(Cl)c2)cc1F` (configuration not stated), the results for the growth inhibition in assay [1] and in assay [4] were 88% (active) and 95% (active), respectively. In addition, the inhibition is 1% in assay [2] and -2% in assay [3]. The outcome in assay [5], in assay [6], in assay [7] and in assay [8] was inactive.
Consider `Cn1nc(C(F)(F)F)cc1-c1ccc(C(=O)NC2CCC(CN3CCC(c4c[nH]c5ccccc45)CC3)CC2)s1` (configuration not stated), for which the growth inhibition in assay [1] is 97% (active); in assay [4], 101% (active). The results for the inhibition in assay [2] and in assay [3] were 45% and -1%, respectively. The result in assay [5], in assay [6], in assay [7] and in assay [8] was inactive.
